Source: PubChem BioAssay
Results filed as inconclusive are left out. The source made the active and inactive calls. Unless noted, the limit is not given here; nearly all actives have AC50 up to about 26 µM.

Tests used:
[1] = viability loss in pontine glioma line – cell-based, SU-DIPG-XVII, MIPE5.0, CellTiter-Glo, qHTS, dose response (AID 1347060); settings: CellTiter-Glo ATP luminescence;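 as to AC50: cells exposed to compound for 48 hours before viability readout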
[2] = viability loss in pontine glioma line – cell-based, SU-DIPG-XIII, MIPE5.0, CellTiter-Glo, qHTS, dose response (AID 1347064; cut-off not given, nearly all actives have AC50 up to about 23 µM;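 as to AC50: cells exposed to compound for 48 hours before the viability read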); settings: CellTiter-Glo ATP luminescence
[3] = viability loss in pontine glioma line – cell-based, SU-DIPG-XXV, MIPE5.0, CellTiter-Glo, qHTS, dose response (AID 1347065); settings: CellTiter-Glo ATP luminescence;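 also: cells exposed to compound for 48 hours before ATP readout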
[4] = JHH-DIPG-1 glioma cell viability, MIPE5.0 library, CellTiter-Glo luminescence, qHTS (AID 1347067); settings: JHH-DIPG-1 glioma viability, CellTiter-Glo ATP luminescence;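 also: cells exposed to compound for 48 hours before readout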
[5] = growth inhibition of DIPG cells – cell-based, MIPE5.0 library, qHTS (AID 1347068; cut-off not given, nearly all actives have IC50 up to about 30 µM;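 as to IC50: cells exposed to compound for 48 hours before viability readout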); settings: SU-DIPG-XXV viability

| Compound | AC50 [1] | AC50 [2] | AC50 [3] | AC50 [4] | IC50 [5] | outcome [1] | outcome [2] | outcome [3] | outcome [4] | outcome [5] |
| --- | --- | --- | --- | --- | --- | --- | --- | --- | --- | --- |
| CCN1CCN(Cc2ccc(NC(=O)c3ccc(C)c(/C=C/c4cnc5[nH]ccc5c4OC)c3)cc2C(F)(F)F)CC1 | 1.86 µM (active) | 2.35 µM (active) | 2.09 µM (active) | 3.72 µM (active) | 3.72 µM (active) | – | – | – | – | – |
| CC(C)N(CCCNC(=O)Nc1ccc(C(C)(C)C)cc1)C[C@H]1O[C@@H](n2ccc3c(N)ncnc32)[C@H](O)[C@@H]1O | – | – | – | – | – | inactive | inactive | inactive | inactive | inactive |
| CC(=O)N[C@H]1CSSC[C@@H](C(N)=O)NC(=O)[C@H](C(C)C)NC(=O)[C@H](C)NC(=O)[C@H](Cc2cnc[nH]2)NC1=O | – | – | – | – | – | inactive | inactive | inactive | inactive | inactive |
| CS(=O)(=O)c1ccc(Oc2cc(F)cc(C#N)c2)c2c1[C@H](O)C(F)(F)C2 | – | – | – | – | – | inactive | inactive | inactive | inactive | inactive |
| Cc1cc(O)cc2c1[C@]1(C)CC[C@H]3C(C)(C)CCC[C@]3(C)[C@H]1C2 | – | – | – | – | – | inactive | inactive | inactive | inactive | inactive |
| CC1(C)CN(C(=O)c2ccc(-c3cccc4nc(NC(=O)C5CC5)nn34)cc2)C1 | – | – | – | – | – | inactive | inactive | inactive | inactive | inactive |
| Fc1cccc(-n2cnc3c(NCc4nc5c(F)c(F)ccc5[nH]4)nc(N4CCOCC4)nc32)c1 | 0.166 µM (active) | 0.295 µM (active) | 0.332 µM (active) | 0.209 µM (active) | 0.525 µM (active) | – | – | – | – | – |
| FC(F)(F)c1ccc(Nc2nc(-c3c(C(F)(F)F)nc4ccccn34)cs2)cc1 | 0.372 µM (active) | 14.8 µM (active) | 0.372 µM (active) | 1.86 µM (active) | 3.32 µM (active) | – | – | – | – | – |
| O=C1Cc2cc(C(=O)NC3C[C@H]4CC[C@@H](C3)N4S(=O)(=O)CC3CCN(CCCC(F)(F)F)CC3)c(Cl)cc2N1 (stereo not given in full) | – | – | – | – | – | inactive | inactive | inactive | inactive | inactive |
| CCCCNc1ncc2c(-c3ccc(F)cc3)nn(CC3CCC(N)CC3)c2n1 (stereo not given) | 8.11 µM (active) | 8.11 µM (active) | 5.12 µM (active) | 8.11 µM (active) | 7.23 µM (active) | – | – | – | – | – |
| CCc1cc(C(N)=O)ccc1-n1nc(C(C)C)c2c(-n3cnc(-c4cnn(C)c4)c3)ccnc21 | 1.86 µM (active) | 3.72 µM (active) | 1.86 µM (active) | 3.32 µM (active) | 3.32 µM (active) | – | – | – | – | – |
| CCN1CCN(Cc2ccc(NC(=O)Nc3ccc(Oc4cc(NC)ncn4)cc3)cc2C(F)(F)F)CC1 | 7.42 µM (active) | 3.32 µM (active) | 10.5 µM (active) | 3.72 µM (active) | 7.42 µM (active) | – | – | – | – | – |
| C=CC(=O)N1CC[C@@H](Oc2nc(Nc3ccc(N4CCC(N5CCN(C)CC5)CC4)cc3)c(C(N)=O)nc2CC)C1 | 1.15 µM (active) | 0.811 µM (active) | 0.91 µM (active) | 2.29 µM (active) | 4.56 µM (active) | – | – | – | – | – |
| CC(=O)Nc1cc(Oc2ccc3c(nc(Nc4ccc(F)cc4F)n3C)c2C)ccn1 | 0.372 µM (active) | 4.17 µM (active) | 0.118 µM (active) | 0.525 µM (active) | 1.05 µM (active) | – | – | – | – | – |
| C[C@@H]1CCN(C(=O)N2CCCC2)C[C@@H]1N(C)c1ncnc2[nH]ccc12 | – | – | – | – | – | inactive | inactive | inactive | inactive | inactive |
| COc1ccc(N2C(=O)N(c3c(C)cccc3Cl)Cc3cnc(Nc4ccc(C5CCN(C)CC5)cc4OC)nc32)nc1 | 3.72 µM (active) | 9.34 µM (active) | 9.34 µM (active) | 16.6 µM (active) | 14.8 µM (active) | – | – | – | – | – |
| O=C(NC[C@H](O)CN1CCc2ccccc2C1)c1cc(NC2COC2)ncn1 | 23.5 µM (active) | – | – | – | – | – | inactive | inactive | inactive | inactive |
| NC(=O)/C(=C/n1cnc(-c2cc(C(F)(F)F)cc(C(F)(F)F)c2)n1)c1cncnc1 | 0.417 µM (active) | 2.09 µM (active) | 2.35 µM (active) | 11.8 µM (active) | 3.32 µM (active) | – | – | – | – | – |
| CCCC1(CCC)CCC2(CCN(CCCN(CC)CC)C2)CC1 | 7.42 µM (active) | 4.17 µM (active) | 6.61 µM (active) | 3.72 µM (active) | 10.5 µM (active) | – | – | – | – | – |
| CN1CCN(c2ccc(C(=O)Nc3n[nH]c4ccc(Cc5cc(F)cc(F)c5)cc34)c(NC3CCOCC3)c2)CC1 | 2.09 µM (active) | 4.17 µM (active) | 2.35 µM (active) | 3.32 µM (active) | 5.25 µM (active) | – | – | – | – | – |
| CN1C(=O)N[C@@H](Cc2c[nH]c3c(Cl)cccc23)C1=O | – | – | – | – | – | inactive | inactive | inactive | inactive | inactive |
| C=CCN1C[C@H](C(=O)N(CCCN(C)C)C(=O)NCC)CC2c3cccc4[nH]cc(c34)C[C@H]21 (stereo not given in full) | – | – | – | – | – | inactive | inactive | inactive | inactive | inactive |
| O=C(NO)c1ccc(C2=Nc3ccccc3Oc3ccccc32)cc1 | 10.5 µM (active) | 5.25 µM (active) | 7.42 µM (active) | 11.8 µM (active) | 14.8 µM (active) | – | – | – | – | – |

| Compound | AC50 [1] | AC50 [2] | AC50 [3] | AC50 [4] | IC50 [5] | outcome [1] | outcome [2] | outcome [3] | outcome [4] | outcome [5] |
| --- | --- | --- | --- | --- | --- | --- | --- | --- | --- | --- |
| CCCC(CCC)C(=O)Nc1ccn([C@@H]2O[C@H](CO)[C@@H](O)C2(F)F)c(=O)n1 | 4.68 µM (active) | – | – | – | – | – | inactive | inactive | inactive | inactive |
| C=CC(=O)Nc1cccc(Oc2nc(Nc3ccc(N4CCN(C)CC4)cc3)nc3ccsc23)c1 | 8.33 µM (active) | 13.2 µM (active) | 9.34 µM (active) | 10.5 µM (active) | 0.59 µM (active) | – | – | – | – | – |
| CN1C(=O)[C@@H](NC(=O)c2cc(Cc3ccccc3)on2)COc2ccccc21 | – | – | – | – | – | inactive | inactive | inactive | inactive | inactive |
| COc1cc2c(cc1O)CCN[C@]21CS[C@@H]2c3c(OC(C)=O)c(C)c4c(c3[C@H](COC1=O)N1[C@@H]2[C@H]2c3c(cc(C)c(OC)c3O)C[C@@H]([C@@H]1O)N2C)OCO4 | 0.000382 µM (active) | 0.00135 µM (active) | 0.00152 µM (active) | 0.000679 µM (active) | 0.0241 µM (active) | – | – | – | – | – |
| NS(=O)(=O)NCCNc1nonc1C(=Nc1ccc(F)c(Br)c1)NO | – | – | – | – | – | inactive | inactive | inactive | inactive | inactive |
| Cc1c(-c2c(-c3ccc(F)o3)sc3ncnc(O[C@@H](Cc4ccccc4OCc4ccnn4CC(F)(F)F)C(=O)O)c23)ccc(OCCN2CCN(C)CC2)c1Cl | 0.295 µM (active) | 6.61 µM (active) | 0.132 µM (active) | 3.32 µM (active) | 1.32 µM (active) | – | – | – | – | – |
| CN[C@@H](C)C(=O)N[C@H](C(=O)N1CCC[C@H]1C(=O)Nc1sc(-c2ncco2)nc1-c1ccccc1)C1CCCCC1 | – | – | – | – | – | inactive | inactive | inactive | inactive | inactive |
| Cc1ccc(NC(=O)c2ccc(CN3CC[C@H](N(C)C)C3)c(C(F)(F)F)c2)cc1Nc1nccc(-c2cncnc2)n1 | 10.2 µM (active) | 14.4 µM (active) | 16.2 µM (active) | 11.5 µM (active) | – | – | – | – | – | inactive |
| CCC(C)CNCC(=O)N1CCc2sccc2C1c1cccc(C)n1 (stereo not given) | – | – | – | – | – | inactive | inactive | inactive | inactive | inactive |
| O=C(/C=C\n1cnc(-c2cc(C(F)(F)F)cc(C(F)(F)F)c2)n1)NNc1cnccn1 | 1.66 µM (active) | 16.6 µM (active) | 4.17 µM (active) | 16.6 µM (active) | 14.8 µM (active) | – | – | – | – | – |
| COc1ccc(Cl)cc1-c1cc(=O)[nH]c(=S)n1CC(N)=O | – | – | – | – | – | inactive | inactive | inactive | inactive | inactive |
| Cc1c(CN2CCC(Nc3ncnc4sc(CC(F)(F)F)cc34)CC2)ccc2c1cc(C#N)n2Cc1cn[nH]c1 | 20.9 µM (active) | 23.5 µM (active) | 29.5 µM (active) | 18.6 µM (active) | – | – | – | – | – | inactive |
| O=C(O)CNC(=O)c1nc(Cl)c2ccccc2c1O | – | – | – | – | – | inactive | inactive | inactive | inactive | inactive |
| COc1cc2c(Oc3ccc4[nH]c(C)cc4c3F)ccnc2cc1OCC1(N)CC1 | 3.32 µM (active) | 2.95 µM (active) | 2.95 µM (active) | 5.9 µM (active) | 16.6 µM (active) | – | – | – | – | – |
| Cc1[nH]c(/C=C2\C(=O)Nc3ccc(F)cc32)c(C)c1C(=O)NC[C@H](O)CN1CCOCC1 | 13.2 µM (active) | 18.6 µM (active) | 7.42 µM (active) | 16.6 µM (active) | – | – | – | – | – | inactive |
| Nc1ncccc1-c1nc2ccc(-c3ccccc3)nc2n1-c1ccc(C2(N)CCC2)cc1 | 11.8 µM (active) | 4.17 µM (active) | 2.95 µM (active) | 5.9 µM (active) | 20.9 µM (active) | – | – | – | – | – |
| CN(C)CCNC(=O)COc1c2cccc1Cc1cccc(c1OCC(=O)NCCN(C)C)Cc1cccc(c1OCC(=O)NCCN(C)C)Cc1cccc(c1OCC(=O)NCCN(C)C)C2 | – | – | – | – | – | inactive | inactive | inactive | inactive | inactive |
| Cc1[nH]cnc1CN1CCN(C(=O)N[C@@H](CC(C)C)C(=O)O)[C@@H](Cc2ccccc2)C1=O | – | – | – | – | – | inactive | inactive | inactive | inactive | inactive |
| CC(=O)N1CCC[C@H]1C(=O)N[C@@H](Cc1cnc[nH]1)C(=O)N[C@@H](CO)C(=O)N[C@@H](CS)C(=O)N[C@@H](CC(N)=O)C(N)=O | – | – | – | – | – | inactive | inactive | inactive | inactive | inactive |
| COc1ccc(S(=O)(=O)N2CCc3cccc(-c4ccncc4)c32)cc1 | 0.468 µM (active) | 0.295 µM (active) | 0.332 µM (active) | 0.332 µM (active) | 0.833 µM (active) | – | – | – | – | – |
| COc1ccc(N(C)c2nc(C)nc3ccccc23)cc1 | 0.00833 µM (active) | 0.00934 µM (active) | 0.0059 µM (active) | 0.0105 µM (active) | 0.0166 µM (active) | – | – | – | – | – |
| Cn1ncc(Cl)c1-c1cc(C(=O)NC(CN)Cc2ccc(F)c(F)c2)oc1Cl (stereo not given) | 14.8 µM (active) | 5.9 µM (active) | 0.661 µM (active) | 18.6 µM (active) | 16.6 µM (active) | – | – | – | – | – |
